TIM10 inh: TIM10 yeast growth inhibition. actives 1.4% (n = 330,000). S. cerevisiae TIM10 strain growth, BacTiter-Glo luminescence, 24 h. inhibition, % at 10 µM;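 active = inhibition of 40% or more at the single tested concentration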;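 also: wild-type TIM10 isogenic control strain grown at permissive 25 °C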
EBI2 block: EBI2 (human) antagonism. AID 651636. P32249. inhibition, % at 5 µM. actives 0.81% (n = 360,000). EBI2 beta-arrestin recruitment, luminescence, 7a,25-OHC stimulated; in the data active = inhibition above about 38%;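 also: enzyme fragment complementation signal reports receptor beta-arrestin coupling in cells; 0% = agonist plus DMSO wells and 100% = wells without agonist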
Target sequence (P32249 whole entry, looked up, the tested form may be a part): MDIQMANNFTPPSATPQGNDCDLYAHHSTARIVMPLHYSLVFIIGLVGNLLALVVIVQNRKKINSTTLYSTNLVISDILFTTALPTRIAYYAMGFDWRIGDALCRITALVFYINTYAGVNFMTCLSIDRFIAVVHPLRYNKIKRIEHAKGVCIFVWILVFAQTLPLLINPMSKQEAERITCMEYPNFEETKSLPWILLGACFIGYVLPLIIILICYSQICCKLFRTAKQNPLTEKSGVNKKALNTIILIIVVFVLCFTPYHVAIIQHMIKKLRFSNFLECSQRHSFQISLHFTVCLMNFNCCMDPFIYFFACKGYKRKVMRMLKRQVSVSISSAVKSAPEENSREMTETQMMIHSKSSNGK
tim10-1 inh: tim10-1 yeast growth inhibition; S. cerevisiae tim10-1 ts strain growth, BacTiter-Glo, 24 h; actives 2.2% (n = 330,000); inhibition, % at 20 µM;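 active = inhibition of at least 40%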;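 also: mutant grown at 25 °C; 0% = DMSO wells with yeast and 100% = wells holding no yeast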
tim23-1 inh: inhibits growth of tim23-1 mutant yeast; S. cerevisiae tim23-1 growth, BacTiter-Glo luminescence, 24 h; inhibition, % at 20 µM; actives 1.3% (n = 330,000); AID 463212;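 active = growth inhibition of the mutant yeast at or above 50%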;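 also: temperature-sensitive mutant grown at 25 °C; plate controls were DMSO-treated mutant yeast for no effect and medium wells lacking yeast for full effect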
PfHsp90 set2: growth inhibition of yeast expressing Plasmodium Hsp90; actives 0.32% (n = 310,000); inhibition, % at 9.4 µM; S. cerevisiae expressing PfHsp90, BacTiter-Glo ATP, 48 h; yeast lacking PDR1 and PDR3 efflux regulators; AID 504621;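 active = every replicate shows inhibition above about 80%, whatever the replicate mean, limit read from the data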;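 also: 0% = DMSO neutral controls and 100% = 20 µM radicicol positive controls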
SKKanGAS inh: SKKanGAS growth inhibition | S. pyogenes SKKanGAS, kanamycin growth, BacTiter-Glo, 6 h | actives 1.3% (n = 300,000) | inhibition, % at 7.5 µM;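 active = mean replicate score, as percent of positive control median, at least 50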;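 also: strain carries kanamycin resistance gene driven by streptokinase promoter and grows in 40 µg/ml kanamycin; loss of luminescence reflects streptokinase promoter inhibition or plain growth inhibition; 0% = median of DMSO wells and 100% = positive control at its reference dose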
Starred values were filed as active, the others as inactive; · = not tested or not shown. Rows were chosen to be rich in hits. Some 4.7% of all compounds tested hit in one or more screens of this group.

SMILES | TIM10 inh | EBI2 block | tim10-1 inh | tim23-1 inh | PfHsp90 set2 | SKKanGAS inh
CCCn1c(=O)c(C(=O)NNC(=O)Cc2ccccc2)c(O)c2ccccc21 | 4 | -3 | -28 | -18 | -6 | 36
O=C(N/N=C/c1ccccc1Br)C1CC1 | 17 | 7 | 17 | 18 | 5 | -7
Cc1ccc(-c2nc3ccccc3c(=O)n2O)cc1 | -2 | 8 | 18 | 43 | 24 | 15
CC(=O)Nc1ccc(-c2ccnc3c2CC(C(=O)NCC2CCOCC2)O3)cc1 (stereo not drawn) | · | -4 | · | · | · | ·
COc1ccc(-c2ccc([C@H]3[C@@H]4C=CCC[C@@]4(C)C(=O)N3Cc3ccccc3)c(F)c2)cc1 | 6 | 19 | 18 | 1 | -5 | 58*
Cc1nc(-c2ccc(S(=O)(=O)Nc3ccc(Br)cc3Cl)s2)cs1 | 38 | -3 | 28 | 41 | -10 | 74*
Cc1ccc(N2C(=O)C3C4C=CC(CNC(=S)N5CCN(c6ccccc6)CC5)(O4)C3C2=O)cc1 (stereo not drawn) | 3 | 0 | 11 | -6 | 104* | -14
CC(NC(=O)Cn1ncc(Cl)c(Cl)c1=O)C12CC3CC(CC(C3)C1)C2 (stereo not drawn) | · | 63* | · | · | 22 | 15
O=C(Nc1nnc(C2CC2)o1)c1ccc(S(=O)(=O)N2CCCc3ccccc32)cc1 | 30 | -5 | 27 | 27 | -35 | 91*
CCCCCCn1c(=O)c(C(=O)N/N=C/c2cccc(F)c2)c(O)c2ccccc21 | -8 | -2 | -6 | -5 | -22 | 63*
Cc1ccc2nc(NC(=O)COC(=O)c3ccco3)sc2c1 | 31 | -10 | 7 | 17 | · | 8
CS(=O)(=O)c1ccc(Cl)c(NC(=O)COC(=O)CCCN2C(=O)c3cccc4cccc(c34)C2=O)c1 | 10 | 0 | 1 | 5 | -42 | 14
COc1cccc(OC)c1C(=O)Nc1cccc2c1CCCC2 | 7 | -8 | 9 | 16 | 5 | -5
O=c1c(C(c2ccccc2)c2c(O)sc3ccccc3c2=O)c(O)sc2ccccc12 | -6 | -11 | -217 | 31 | · | 97*
Cc1cc(C)c(S(=O)(=O)Nc2ccc3c4c(cccc24)CC3)c(C)c1 | -3 | 46* | -5 | -12 | -9 | 42
CCCn1c(=O)c(C(=O)N/N=C/c2ccc(F)cc2)c(O)c2ccccc21 | -29 | -3 | -26 | -10 | 42 | 103*
O=C(CSc1ncnc2sc3c(c12)CCCC3)c1ccco1 | 5 | 6 | 39 | 35 | -31 | -3
O=[N+]([O-])c1ccc(/C=N/NC(=S)Nc2ccc(Cl)cc2Cl)s1 | 7 | 19 | 16 | 44 | -28 | 77*
Cc1ccc(S(=O)(=O)NC(C)C(=O)OCC(=O)N(C)c2ccccc2)cc1 (stereo not drawn) | 1 | 7 | 21 | 18 | · | ·
O=C(NC(=S)Nc1ccc2oc(=O)ccc2c1)c1cccc(Cl)c1 | -12 | 5 | 19 | 4 | -7 | -2
O=C(O)CSc1nnc(NC(=O)CN2CCOCC2)s1 | 0 | -9 | -4 | 0 | 19 | -5
O=S(=O)(Cc1cc(Sc2ccc(Cl)cc2)nc(-c2ccccc2)n1)c1ccccc1 | 8 | 31 | 16 | 17 | -13 | 0
Cc1cc(NC(=O)Nc2ccccc2Cl)no1 | -2 | 2 | 1 | 20 | 6 | -4
COc1ccc2c(c1)[C@H]1[C@H](CO2)[C@H](c2ccccc2)[C@]2(C)C(=O)Nc3ccc(Cl)cc3C(=O)N12 | · | 13 | · | · | 137* | ·
COc1ccc(/C(C)=N/Nc2ncc(Cl)cc2Cl)c(O)c1 | -22 | 43* | 25 | 0 | -64 | -17
SMILES | TIM10 inh | EBI2 block | tim10-1 inh | tim23-1 inh | PfHsp90 set2 | SKKanGAS inh
CCOc1ccc(/C=N/NC(=S)NC2CC3CC2C2C=CCC32)cc1 (stereo not drawn) | 29 | 36 | 32 | 25 | -16 | 64*
CC[C@H]1OC(=O)[C@H](C)[C@@H](O[C@H]2C[C@@](C)(OC)[C@@H](O)[C@H](C)O2)[C@H](C)[C@@H](O[C@@H]2O[C@H](C)C[C@H](N(C)C)[C@H]2O)[C@](C)(O)C[C@@H](C)CN(C)[C@H](C)[C@@H](O)[C@]1(C)O | 5 | -3 | 6 | -15 | -19 | 110*
NS(=O)(=O)c1cccc(NC(=O)COC(=O)CC2CC3CCC2C3)c1 (stereo not drawn) | -3 | -11 | -15 | 5 | 24 | -2
Cc1cccc(CN2CCN(C(C)C(=O)NC(C)c3ccccc3)CC2)c1 (stereo not drawn) | -4 | -2 | 29 | 13 | -8 | 4
O=C1CC2(CCN(C(=O)c3ccc(F)cc3)CC2)Oc2ccccc21 | 10 | -4 | -13 | 5 | 4 | 0
CCN(CC)c1nc(C(F)(F)F)nc2c1nnn2Cc1ccccc1 | -10 | 7 | -6 | 26 | -1 | 58*

Compound activity from PubChem BioAssay.
